In PubChem BioAssay (EPA / NIEHS):
The source made the active and inactive calls. Rule for the calls: active = hit-call score of the fitted dose curve at least 0.9, where 1 is the maximum; inactive = score below 0.9.

Experiments:
Details in all cases: mRNA level, 48 h; actives raise or lower the signal
[1] = read-out: Apolipoprotein A-V (APOA5) gene, APOA5 (gene 116519); experiment: LTEA_HepaRG_APOA5: Life Technologies and Expression Analysis (LTEA) Assay for Apolipoprotein A-V (APOA5) gene using HepaRG (AID 2283474)
Method in brief: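 Human liver HepaRG cells are treated 48 h with test chemicals (100 uM top, half-log dilutions, 0.5% DMSO). APOA5 mRNA induction or loss is measured by qRT-PCR relative to vehicle.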

[2] = read-out: Apoptosis regulator Bcl-2 (Homo sapiens) (UniProt P10415); experiment: LTEA_HepaRG_BCL2: Life Technologies and Expression Analysis (LTEA) Assay for Bcl-2 gene using HepaRG (AID 2283475);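 note: BCL2 transcript by TaqMan qRT-PCR normalised to ACTB GAPDH and POLR2A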
Method in brief: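 qRT-PCR read-out (Fluidigm TaqMan) of BCL2 transcript, normalised to three housekeeping genes, after 48 h chemical exposure of HepaRG cells; 8-point half-log series, top 100 uM, 0.5% DMSO vehicle. Gain or loss of signal fitted relative to DMSO baseline.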

[3] = read-out: Bcl-2 (BID) gene, BID (gene 637); experiment: LTEA_HepaRG_BID: Life Technologies and Expression Analysis (LTEA) Assay for Bcl-2 (BID) gene using HepaRG (AID 2283476)
Method in brief: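 HepaRG, 48 h exposure, 8-pt half-log series, top 100 uM, 0.5% DMSO vehicle, duplicates. Readout: BID mRNA by TaqMan qRT-PCR; housekeeping-normalized; bidirectional curve fit vs DMSO baseline.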

Caspase-3 (Homo sapiens) = Caspase-3 (Homo sapiens) (UniProt P42574); experiment: LTEA_HepaRG_CASP3: Life Technologies and Expression Analysis (LTEA) Assay for cysteine-aspartic acid protease (CASP3) using HepaRG (AID 2283477)
Method in brief: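 In HepaRG liver cells dosed for 48 h at up to 100 uM (eight-point, duplicate), CASP3 expression changes are scored by qRT-PCR. Activity is fitted in both directions with 0.5% DMSO as baseline.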

[4] = read-out: Cytochrome P450 (CYP24A1), CYP24A1 (gene 1591); experiment: LTEA_HepaRG_CYP24A1: Life Technologies and Expression Analysis (LTEA) Assay for Cytochrome P450 (CYP24A1) using HepaRG (AID 2283478)
Method in brief: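 Human liver HepaRG cultures receive each chemical for 48 h across an eight-point half-log series topping at 100 uM in 0.5% DMSO. Induction or suppression of CYP24A1 mRNA is scored relative to vehicle after housekeeping-gene normalization.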

[5] = read-out: Cytochrome P450 (CYP1A2), CYP1A2 (gene 1544); experiment: LTEA_HepaRG_CYP1A2: Life Technologies and Expression Analysis (LTEA) Assay for Cytochrome P450 (CYP1A2) using HepaRG (AID 2283479);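 for AC50: TaqMan qRT-PCR transcript level normalized to ACTB GAPDH and POLR2A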
Method in brief: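 Assesses CYP1A2 mRNA in human HepaRG liver cells after 48 h chemical exposure at up to 100 uM. Values come from qRT-PCR with bidirectional curve fitting relative to DMSO.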

[6] = read-out: cysteine-aspartic acid protease (CASP8), CASP8 (gene 841); experiment: LTEA_HepaRG_CASP8: Life Technologies and Expression Analysis (LTEA) Assay for cysteine-aspartic acid protease (CASP8) using HepaRG (AID 2283480)
Method in brief: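 qRT-PCR readout of CASP8 mRNA, normalized to three housekeeping genes, after 48 h chemical exposure of HepaRG cells; 8-point half-log series, top 100 uM, 0.5% DMSO vehicle. Bidirectional curve fitting against DMSO baseline.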

[7] = read-out: Cytochrome P450 (CYP2B6), CYP2B6 (gene 1555); experiment: LTEA_HepaRG_CYP2B6: Life Technologies and Expression Analysis (LTEA) Assay for Cytochrome P450 (CYP2B6) using HepaRG (AID 2283481)
Method in brief: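 Using 48 h treatment of HepaRG cells in serum-free induction medium, concentrations spanned half-log steps from 100 uM in 0.5% DMSO vehicle. CYP2B6 mRNA induction or loss is scored by qRT-PCR against DMSO.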

[8] = read-out: Cytochrome P450 2C19 (Homo sapiens) (UniProt P33261); experiment: LTEA_HepaRG_CYP2C19: Life Technologies and Expression Analysis (LTEA) Assay for CYP2C19 using HepaRG (AID 2283482)
Method in brief: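 Human HepaRG liver cells received test chemicals for 48 h (highest 100 uM, half-log dilutions in 0.5% DMSO). CYP2C19 mRNA induction or loss is read by multiplexed qRT-PCR and fitted in both directions versus vehicle.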

CYP2C8 (gene 1558) = experiment: LTEA_HepaRG_CYP2C8: Life Technologies and Expression Analysis (LTEA) Assay for CYP2C8 using HepaRG (AID 2283483)
Method in brief: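 HepaRG (human liver line), 48 h chemical exposure, 8-pt half-log series from 100 uM, 0.5% DMSO vehicle. Readout: CYP2C8 transcript by qRT-PCR, housekeeping-normalized. Bidirectional fit vs DMSO baseline.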

Measured: AC50

Chain of Caspase-3 (Homo sapiens) (P42574 whole entry, looked up): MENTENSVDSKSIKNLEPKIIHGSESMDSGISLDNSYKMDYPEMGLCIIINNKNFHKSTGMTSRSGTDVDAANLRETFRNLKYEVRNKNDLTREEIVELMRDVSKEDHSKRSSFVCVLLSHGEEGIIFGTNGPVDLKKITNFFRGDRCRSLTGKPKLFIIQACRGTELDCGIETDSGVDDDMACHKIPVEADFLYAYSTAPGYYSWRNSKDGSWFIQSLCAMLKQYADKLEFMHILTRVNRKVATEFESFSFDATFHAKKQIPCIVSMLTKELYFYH
Chain of Apoptosis regulator Bcl-2 (Homo sapiens) (P10415 whole entry, looked up): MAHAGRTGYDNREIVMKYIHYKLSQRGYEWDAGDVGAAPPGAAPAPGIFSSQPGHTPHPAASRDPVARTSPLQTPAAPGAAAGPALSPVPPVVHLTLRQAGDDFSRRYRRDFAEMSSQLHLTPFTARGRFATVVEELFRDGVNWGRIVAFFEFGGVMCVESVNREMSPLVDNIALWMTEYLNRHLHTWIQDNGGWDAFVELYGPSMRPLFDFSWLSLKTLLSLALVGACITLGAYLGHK
Chain of Cytochrome P450 2C19 (Homo sapiens) (P33261 whole entry, looked up): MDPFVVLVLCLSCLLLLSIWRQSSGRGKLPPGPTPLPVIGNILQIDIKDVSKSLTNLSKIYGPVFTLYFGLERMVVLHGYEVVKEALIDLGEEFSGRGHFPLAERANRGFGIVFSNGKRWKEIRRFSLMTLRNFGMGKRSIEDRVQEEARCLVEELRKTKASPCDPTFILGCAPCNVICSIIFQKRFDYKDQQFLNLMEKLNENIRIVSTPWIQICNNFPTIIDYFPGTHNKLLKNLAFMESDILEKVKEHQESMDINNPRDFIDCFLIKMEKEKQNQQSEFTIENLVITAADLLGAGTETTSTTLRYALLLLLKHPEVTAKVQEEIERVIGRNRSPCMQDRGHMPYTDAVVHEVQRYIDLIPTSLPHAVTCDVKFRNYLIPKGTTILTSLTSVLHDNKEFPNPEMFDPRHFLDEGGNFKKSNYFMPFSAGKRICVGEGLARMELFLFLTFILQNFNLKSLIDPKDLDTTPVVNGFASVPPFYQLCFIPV

CC1(C(=O)Nc2ccc(O)c(Cl)c2Cl)CCCCC1
not listed: CYP2C8 (gene 1558)
inactive: all other assays above

CC(=NC#N)N(C)Cc1ccc(Cl)nc1
active: [7] 50 µM
not listed: [6] | CYP2C8 (gene 1558)
inactive: all other assays above

CC(C1CC1)C(O)(Cn1cncn1)c1ccc(Cl)cc1 (stereo not given)
active: [7] 1.06 µM | [8] 12.8 µM
not listed: CYP2C8 (gene 1558)
inactive: all other assays above

CCOP(=S)(Oc1cnc(C(C)(C)C)nc1)OC(C)C (stereo not given)
active: [7] 4.96 µM | [8] 11.5 µM
not listed: CYP2C8 (gene 1558)
inactive: all other assays above

S=C1NCCN1
active: [7] 10.3 µM
not listed: [6] | CYP2C8 (gene 1558)
inactive: all other assays above

CCOP(=O)(OCC)Oc1cc(C)nc(C(C)C)n1
not listed: [2] | CYP2C8 (gene 1558)
inactive: all other assays above

CCOP(=S)(OCC)SCCSCC
active: [7] 7.58 µM | [8] 22.2 µM
not listed: [6] | CYP2C8 (gene 1558)
inactive: all other assays above

CCc1cccc(C)c1N(C(=O)CCl)C(C)COC (stereo not given)
active: [7] 14.2 µM | [8] 16 µM
not listed: [6] | CYP2C8 (gene 1558)
inactive: all other assays above

CC(C)N(C(=O)SCC(Cl)=C(Cl)Cl)C(C)C
active: [5] 73.5 µM
not listed: [6] | CYP2C8 (gene 1558)
inactive: all other assays above

CON=C(C(=O)OC)c1ccccc1CON=C(C)c1cccc(C(F)(F)F)c1
not listed: CYP2C8 (gene 1558)
inactive: all other assays above

CCc1cnc(C2=NC(C)(C(C)C)C(=O)N2)c(C(=O)O)c1 (stereo not given)
not listed: [6] | CYP2C8 (gene 1558)
inactive: all other assays above

CSC1=N[C@@](C)(c2ccccc2)C(=O)N1Nc1ccccc1
active: [1] 33.8 µM | [2] 30.2 µM | [5] 25.4 µM | [7] 30.8 µM | [8] 38.1 µM
inactive: [3] | Caspase-3 (Homo sapiens) | [4] | [6]

CCNc1nc(Cl)nc(NC(C)(C)C#N)n1
active: [7] 1.68 µM | [8] 12.4 µM
not listed: [6] | CYP2C8 (gene 1558)
inactive: all other assays above

CSc1nnc(C(C)(C)C)c(=O)n1N
active: [7] 14.6 µM | [8] 9.92 µM
not listed: [6]
inactive: all other assays above

COc1ccc(C(=CC(=O)N2CCOCC2)c2ccc(Cl)cc2)cc1OC
active: [7] 0.00252 µM | [8] 10.4 µM
not listed: [6] | CYP2C8 (gene 1558)
inactive: all other assays above

CCCCOC(=O)c1ccccc1C(=O)O
active: [5] 32.8 µM | [7] 10.2 µM
not listed: CYP2C8 (gene 1558)
inactive: all other assays above

O=C(O)c1cc(Oc2ccc(C(F)(F)F)cc2Cl)ccc1[N+](=O)[O-]
active: [7] 50 µM | CYP2C8 (gene 1558) 8.77 µM
inactive: all other assays above
